# Reference: PubChem BioAssay (NCI)
# Compounds without any hit were thinned out: in the full panel of roughly 83,000, 20% have a hit.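 Negative percent growth values reflect cell death: -40 means 40% of the cells present at the start died, and -100 means all died.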 Activity calls are given as the source filed them. Rule for the calls: active = growth percent below 10; inactive = the rest.
# Tested on: SW-620 colon
# Assay: NCI-60 one-dose screen, 48 h (100 = growth as untreated, 0 = no growth, -100 = all killed)
# Conditions: 10 µM unless noted
row,SMILES,growth
1,Cc1cc(N2CCCCC2)nc(NC2CCCC(Nc3ccnc4cc(Cl)ccc34)C2)n1 (stereo unspecified),-66.7% (active)
2,COc1cc(-c2nn(-c3ccc(C(=O)O)cc3)cc2C(=O)O)ccc1O,32.1% (inactive)
3,COc1cccc(/C=N/NC(=O)c2ccccc2Nc2ccnc(C(F)(F)F)c2)c1O,31.9% (inactive)
4,COc1cc(C(=O)Oc2ccccc2OC(=O)c2cc(OC)c(OC)c(OC)c2)cc(OC)c1OC,109% (inactive)
5,CN1CCN(CCCOc2cccc3nc(Nc4cc(Cl)cc(Cl)c4)ccc23)CC1,-66.6% (active)
6,COc1cccc(/C=C2\SC(=Nc3ccc(NC(C)=O)cc3)NC2=O)c1OC,92% (inactive)
7,Cc1cc(N2CCN(c3ccnc4cc(Cl)ccc34)CC2)nc(NC2CCCCC2)n1,14.9% (inactive)
8,O=C(/C=C/C=C/c1ccc2c(c1)OCO2)N/N=C\c1ccc(O)cc1O,26.5% (inactive)
9,N#C/C(=C\c1ccc(-c2cc(C(F)(F)F)ccc2Cl)o1)c1nc(-c2ccco2)cs1,103% (inactive)
10,CCc1nc(N)nc(N)c1C#CC(C)c1cc(-c2ccnc(C)c2)c2oc(C)nc2c1 (stereo unspecified),16.9% (inactive)
11,O=C1Nc2c(ccc(Cl)c2Cl)/C1=C\c1cc(C(F)(F)F)cc(C(F)(F)F)c1,-77.6% (active)
12,COc1ccc(S(=O)(=O)N2CC3(COC3)C2)cc1NC(=O)c1[nH]c(C)c2c1CCCCC2=O,72.9% (inactive)

# Tested on: MCF7 breast
# Assay: as above
# Conditions: 10 µM unless noted
row,SMILES,growth
1,Cc1cc(N2CCCC2)nc(NC2CCCC(Nc3ccnc4cc(Cl)ccc34)C2)n1 (stereo unspecified),-13.2% (active)
2,CN(C)c1ccc(N=Nc2ccc(Br)cn2)c(O)c1,10.4% (inactive)
3,COc1ccc(-c2cc(NC(=O)Nc3ccc4ncsc4c3)no2)cc1,84.6% (inactive)
4,O=[N+]([O-])c1ccc2c(c1)Cc1cc(F)ccc1-2,84.4% (inactive)
5,COc1ccc2[nH]cc(-c3noc(C(=O)c4cn(C)c5ccc(F)cc45)n3)c2c1,58.8% (inactive)
6,CCOC(=O)c1csc(NC(=O)COc2cccc(/C=C3\CSc4ccccc4C3=O)c2)n1,2.02% (active)
7,O=C(N=Nc1c(O)[nH]c2ccc(Br)cc12)c1cc(-c2ccccc2)on1,93.2% (inactive)
8,CC1CCNC(C)C1 (stereo unspecified),96.8% (inactive)
9,CC(O)CN(CC(C)O)c1ccc2c(c1)Cc1cc([N+](=O)[O-])ccc1-2 (stereo unspecified),99.2% (inactive)
10,Nc1nc2ccc3[nH]ncc3c2c2c1CCCC2,7.3% (active)
11,N#CN1CC[C@H](C(=O)Nc2cc3cc(C(N)=O)ccc3cn2)C1,6.05% (active)
12,C=CC(=O)Nc1cccc(-c2nc(SC)nc(NCCN3CCOCC3)c2C#N)c1,72.6% (inactive)
13,CC(=O)OCCC/C(=C/c1cc2ccccc2c2ccccc12)[N+](=O)[O-],-87.8% (active)
14,NC(CSC(c1ccccc1)(c1ccccc1)c1ccc(Cl)cc1)C(=O)O (stereo unspecified),8.48% (active)
15,Cc1ccccc1COc1ccc(-c2ccnn2-c2ccc(Cl)cc2)cc1,31.9% (inactive)
16,COc1ccc(-c2cc(=O)c3c(OC)c4ccoc4cc3o2)cc1,98% (inactive)
17,CSc1nc(Nc2cccc(NC(=O)CCl)c2)c(C#N)c(-c2cccc([N+](=O)[O-])c2)n1,0% (active)
18,CC(C)(C)c1cc(/C=N\NC(=O)/C=C/C=C/c2ccc3c(c2)OCO3)c(O)c(C(C)(C)C)c1,61.3% (inactive)
19,CCOc1cc2ncc(C#N)c(Nc3ccc(OCc4cccc(F)c4)c(Cl)c3)c2cc1NC(=O)CC1CCSS1 (stereo unspecified),2.9% (active)
20,COc1ccc(-c2cc(Nc3ccnc(N4CCOCC4)n3)on2)cc1,24.4% (inactive)

row,SMILES,growth
1,COC(=O)[C@]12CCC(C)(C)C[C@H]1[C@H]1C(=O)C[C@@H]3[C@@]4(C)c5c([nH]c6ccccc6c5=O)C(C)(C)[C@@H]4CC[C@@]3(C)[C@]1(C)CC2,44.5% (inactive)
2,CN(C)CCCNc1c2ccccc2nc2ccccc12,92% (inactive)
3,O=C1NC(=S)N[C@H]1CC(=O)n1cnc2ccccc21,68.7% (inactive)
4,Cc1ccc2oc(=O)cc(C3c4ccc([nH]4)C(c4cc(=O)oc5ccc(C)cc45)c4ccc([nH]4)C(c4cc(=O)oc5ccc(C)cc45)c4ccc([nH]4)C(c4cc(=O)oc5ccc(C)cc45)c4ccc3[nH]4)c2c1 (stereo unspecified),-20.9% (active)
5,CSc1ccc(-c2n[nH]nc2-c2cc3ccccc3s2)cc1,27.7% (inactive)
6,COC(=O)c1ccc(NC(=O)c2ccc(-c3cccc([N+](=O)[O-])c3)o2)cc1,76.8% (inactive)
7,O=C(N=Nc1c(O)[nH]c2ccccc12)c1cc(-c2ccccc2)on1,87.9% (inactive)
8,Cc1cc(N2CCCCC2)nc(NC2CCCC(Nc3ccnc4cc(Cl)ccc34)C2)n1 (stereo unspecified),-50.2% (active)
9,COc1cc(-c2nn(-c3ccc(C(=O)O)cc3)cc2C(=O)O)ccc1O,35.3% (inactive)
10,COc1cccc(/C=N/NC(=O)c2ccccc2Nc2ccnc(C(F)(F)F)c2)c1O,3.13% (active)
11,COc1cc(C(=O)Oc2ccccc2OC(=O)c2cc(OC)c(OC)c(OC)c2)cc(OC)c1OC,97.2% (inactive)
12,CN1CCN(CCCOc2cccc3nc(Nc4cc(Cl)cc(Cl)c4)ccc23)CC1,-80.3% (active)
13,COc1cccc(/C=C2\SC(=Nc3ccc(NC(C)=O)cc3)NC2=O)c1OC,92.6% (inactive)
14,Cc1cc(N2CCN(c3ccnc4cc(Cl)ccc34)CC2)nc(NC2CCCCC2)n1,12.8% (inactive)
15,O=C(/C=C/C=C/c1ccc2c(c1)OCO2)N/N=C\c1ccc(O)cc1O,14.1% (inactive)
16,N#C/C(=C\c1ccc(-c2cc(C(F)(F)F)ccc2Cl)o1)c1nc(-c2ccco2)cs1,45.3% (inactive)
17,CCc1nc(N)nc(N)c1C#CC(C)c1cc(-c2ccnc(C)c2)c2oc(C)nc2c1 (stereo unspecified),8.57% (active)
18,O=C1Nc2c(ccc(Cl)c2Cl)/C1=C\c1cc(C(F)(F)F)cc(C(F)(F)F)c1,-3.68% (active)
19,COc1ccc(S(=O)(=O)N2CC3(COC3)C2)cc1NC(=O)c1[nH]c(C)c2c1CCCCC2=O,21.9% (inactive)
